These results are taken from PMC4666376, “Characterisation of aptamer–target interactions by branched selection and high-throughput sequencing of SELEX pools”.

The target in this test is PAI-1 wild type, active (human, UniProt P05121 24-402). In words: branched SELEX with high-throughput sequencing; PAI-1 immobilised on polyclonal anti-PAI-1 antibody; HBS (10 mM HEPES pH 7.4, 140 mM NaCl), 2 mM MgCl2, 2 mM CaCl2, 0.1% BSA; RNA pool 100 nM; PAI-1 captured on antibody-coated wells; 45 min; binding temperature not stated (PAI-1 capture at room temperature); high values mean tight binding.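 Further: Pool frequency after one selection round with this target divided by frequency before selection.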 The note with it: protein: recombinant; tags: N-terminal His6; structured_RNA; 2'-F pyrimidines.
PAI-1 wild type, active, sequence (P05121 24-402): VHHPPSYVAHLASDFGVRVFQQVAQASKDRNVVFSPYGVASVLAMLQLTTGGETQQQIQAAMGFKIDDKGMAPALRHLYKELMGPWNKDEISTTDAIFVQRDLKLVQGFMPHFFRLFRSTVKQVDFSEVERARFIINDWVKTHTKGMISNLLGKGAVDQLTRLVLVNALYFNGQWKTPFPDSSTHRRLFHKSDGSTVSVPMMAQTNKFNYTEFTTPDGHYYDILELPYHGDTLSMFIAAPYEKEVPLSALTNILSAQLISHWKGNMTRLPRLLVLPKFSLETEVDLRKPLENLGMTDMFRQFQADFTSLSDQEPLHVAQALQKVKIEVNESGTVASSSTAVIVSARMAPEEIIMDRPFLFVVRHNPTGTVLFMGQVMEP
On to “GGGGCCACCAACGACAUUAAGUUCGUCCUCUUCCAAGAGAAGGGGUCUAUGCCGUUGAUAUAAAUAGUGCCCAUGGAUC”, for which the binding signal was 5.35 enrichment factor.

Regarding “GGGGCCACCAACGACAUUGCGCGAAGCGCUUACGCGUGUUGAUCGAAUGUUGUUGAUAUAAAUAGUGCCCAUGGAUC”, the binding signal was 1.4 enrichment factor.

As for “GGGGCCACCAACGACAUUGUCGUAGGCGUCAUAUUAUACUUACGCUGACCAAUGUUGAUAUAAAUAGUGCCCAUGGAUC”, the binding signal was 2.09 enrichment factor.

“GGGGCCACCAACGACAUUGCGCUACGAUCAAAACACGUAGUAGUGCAACGAAUGUUGAUAUAAAUAGUGCCCAUGGAUC”: the binding signal turned out to be 0.29 enrichment factor.

For the sequence “GGGGCCACCAACGACAUUUUGAUCAACACAACGUAGGUCUAUGCGACCGAUAGUUGAUAUAAAUAGUGCCCAUGGAUC”, the binding signal was 2.02 enrichment factor.

For “GGGGCCACCAACGACAUUUCGCAGCUUCGUAGUACAGGCGCAAGUUGACACAUGUUGAUAUAAAUAGUGCCCAUGGAUC”, the binding signal amounted to 1.47 enrichment factor.

In the case of “GGGGCCACCAACGACAUUGCACCUGUAGGCUAGGUCACUGGCUGACUGCAAUUGUUGAUAUAAAUAGUGCCCAUGGAUC”, the binding signal worked out at 0.47 enrichment factor.
